This is a sample that favours compounds with a hit; in the whole collection about 19% have one here.
DT40 TDP1 CPT – growth inhibition of DT40 Tdp1-/-;hTDP1 cells with camptothecin (screen for TDP1 inhibitors). 12% of 420,000 active. AID 686979. chicken DT40 Tdp1-/-;hTDP1 cells + 20 nM CPT, ATP luminescence, 48 h. Potency, µM (series often up to 46.2 µM), actives largely listed as inhibitors; also: nearly all actives have a fitted effect of over 55% in size
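Chicken DT40 Tdp1-/- cells complemented with human TDP1, 400 cells/well, exposed to compounds plus 20 nM camptothecin for at least 48 h at 37 C; viability read as ATP content by CellTiter-Glo luminescence.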
TDP1 cell noCPT – qHTS for Inhibitors of human tyrosyl-DNA phosphodiesterase 1 (TDP1): qHTS in cells in absence of CPT. DT40 Tdp1-/- hTDP1 cells, no CPT, ATP luminescence, 48 h. Potency, µM (series often up to 46.2 µM), hits mostly inhibitors. 15% of 420,000 active; also: nearly all actives have a fitted effect of over 55% in size
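Stably hTDP1-transfected Tdp1-null chicken DT40 cells were treated with library compounds minus camptothecin and grown for at least 48 hr at 37 °C, after which cellular ATP was quantified by luminescence.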
TGFb inhibitor – inhibitors of TGF-b signaling; HepG2 CAGA-GFP TGF-b/SMAD3 reporter, GFP fluorescence, 18 h; TGF-beta stimulated, 500 pg/mL final; Potency, µM (highest dose often 46.1 µM), most hits filed as inhibitors; 1.2% of 410,000 active; AID 588855; also: nearly all actives have a fitted effect of over 65% in size
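Cell-based qHTS in HEPG2 carrying a CAGA-GFP Smad reporter; compounds added before 500 pg/mL final TGF-beta, 18 h incubation at 37 degrees C, GFP fluorescence quantified per cell by imaging cytometry.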
IL1B secr inh – inflammasome signaling inhibition, IL-1 beta readout; THP-1 LPS/ATP IL-1B secretion, AlphaLISA, 16 h; active compounds read low; activity change, % at 57.5 µM; 4.7% of 360,000 active; in the data active = activity change below about -50%; inconclusive = mostly about -30% to -49%
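Secreted IL-1B measured by AlphaLISA bead assay after 16 h compound exposure of THP-1 cells; compounds (final up to 57.5 uM) added 1 h before LPS (250 ng/mL) and ATP (1.25 mM) stimulation; lower signal means less secretion.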
TDP1 inh – inhibitors of human tyrosyl-DNA phosphodiesterase TDP1; recombinant TDP1, AlphaScreen DNA substrate cleavage; AID 485290; Q9NUW8; 0.28% of 350,000 active; Potency, µM (titrated, usually from 130 µM), actives largely listed as inhibitors; also: nearly all actives have a fitted effect of over 40% in size
Target sequence (Q9NUW8 whole entry, looked up): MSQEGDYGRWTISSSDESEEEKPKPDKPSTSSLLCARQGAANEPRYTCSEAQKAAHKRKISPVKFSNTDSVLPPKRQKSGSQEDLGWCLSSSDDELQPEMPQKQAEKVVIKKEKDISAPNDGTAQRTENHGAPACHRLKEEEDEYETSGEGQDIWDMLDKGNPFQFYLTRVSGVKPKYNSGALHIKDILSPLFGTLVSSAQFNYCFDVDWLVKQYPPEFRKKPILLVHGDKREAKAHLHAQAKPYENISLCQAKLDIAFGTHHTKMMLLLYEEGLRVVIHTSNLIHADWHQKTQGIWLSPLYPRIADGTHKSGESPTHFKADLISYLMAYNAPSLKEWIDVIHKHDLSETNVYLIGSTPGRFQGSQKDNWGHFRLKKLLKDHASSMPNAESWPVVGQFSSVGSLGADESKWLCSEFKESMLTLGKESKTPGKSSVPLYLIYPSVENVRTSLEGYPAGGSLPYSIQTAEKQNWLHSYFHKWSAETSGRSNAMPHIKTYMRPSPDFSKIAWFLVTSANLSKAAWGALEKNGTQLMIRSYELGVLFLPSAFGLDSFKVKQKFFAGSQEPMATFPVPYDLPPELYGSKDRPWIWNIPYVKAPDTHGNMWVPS
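E. coli-derived human Tdp1, 1 nM final. Cpd preinc 15 min RT; substrate 15 nM final, 5 min RT; AS bead mix 10 ug/ml final, 10 min RT. Signal loss = tyrosine-FITC cleavage. No-enzyme wells = max signal.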
HepG2 tox – kills HepG2 cells in TGF-b inhibitor counter-screen | Potency, µM (top dose mostly 46.1 µM), most hits filed as cytotoxic | HepG2 CAGA-GFP viability, ATP luminescence, 18 h | 0.76% of 410,000 active | AID 588856
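HepG2 CAGA-GFP cells (1000/well, DMEM with 1% FBS) received compound, then TGF-beta at 500 pg/mL final, and were incubated 18 hours at 37 degrees C. Viability was read by CellTiter-Glo luminescence. Media-only wells were set as complete cell-killing and DMSO as no toxicity.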
Hits are given with their value; 0 = inactive; ? = inconclusive; - = no result shown. Unless noted, calls follow the shape of the dose curve; as a rule, active = well fitted curve in the direction sought with a large enough effect; inconclusive = small, poorly fitted or top-dose-only effect, or another doubt; inactive = no such curve, though single readings can be large; an effect the other way counts as inactive or inconclusive.

SMILES | DT40 TDP1 CPT | TDP1 cell noCPT | TGFb inhibitor | IL1B secr inh | TDP1 inh | HepG2 tox
COC(=O)c1cccc(C23CC4(C2)[C@H](CN(C)[C@@H]4c2ccccc2)C3c2ccccc2)c1 (stereo partly drawn) | 21µM | 23µM | 0 | 0 | 0 | 0
CC(C)=NOc1cc(NC(=O)CCl)cc([N+](=O)[O-])c1 | 3.66µM | 4.11µM | 6.31µM | -100.5 | 0 | 0
COc1cccc(/C=N/n2cnc3ccccc32)c1OC | ? | ? | 0 | 0 | 0 | 0
CCn1c2ccccc2c2cc(NC(C)=O)ccc21 | 0 | 0 | 0 | 0 | 0 | 0
O=C(NNC(=O)c1csc(-c2cnccc2C(F)(F)F)n1)c1ccc(C(F)(F)F)cc1 | ? | 16.4µM | ? | 0 | 0 | 0
Cc1nc(N(CCO)C2CCCCC2)c2nnn(Cc3ccccc3)c2n1 | 0 | ? | 0 | ? | 0 | 0
Cc1ccc(C(=O)N2CCC(N3CCN(Cc4ccc(F)cc4)C(=O)C3=O)CC2)cc1 | 0 | 0 | 0 | - | 0 | 0
Cc1cccn2c(=O)c(/C=C(\C#N)C(N)=O)c(N3CCN(Cc4ccc5c(c4)OCO5)CC3)nc12 | ? | ? | 0 | -51 | 0 | 0
CC(C)=CCC/C(C)=C/CNC(=O)C[C@H]1C[C@H](C(=O)N2CCOCC2)[C@@]2(CCC3CCCC3)c3[nH]c4cc(CCC(=O)N(C)C)ccc4c3CCN2C1=O | 5.8µM | 6.5µM | ? | ? | 0 | 0
Cc1ccc(OCCOc2ccc(Br)cc2)c([N+](=O)[O-])n1 | 0 | 0 | 0 | -58 | 0 | 0
O=C(Nc1nc2n(n1)C(c1ccc(F)cc1)C=C(c1ccccc1)N2)c1ccc(Cl)cc1 (stereo not drawn) | ? | 18µM | 0 | - | 0 | 0
CSc1cc2c(cc1C(F)(F)F)N(C(=O)Nc1cccnc1)CC2 | 0 | 0 | - | - | 0 | -
c1ccc2c(C3=NNC(=NC4CCCCC4)SC3)c[nH]c2c1 | ? | ? | ? | -96 | 0 | 0
CSc1ncccc1C(=O)NC1CCCc2c1cnn2-c1ccc(C)c(C)c1 (stereo not drawn) | 8.2µM | 7.3µM | 0 | 0 | 0 | 0
CCOC(=O)c1cnc2cc(Cl)c(OC)cc2c1NCC1CCCO1 (stereo not drawn) | ? | 15µM | 0 | ? | 0 | 0
COc1ccc(S(=O)(=O)NCCc2sc3nc(-c4ccc(C)cc4)nn3c2C)cc1C | ? | ? | ? | - | 0 | 0
N#Cc1ccc(CS(=O)(=O)c2nc3ccccc3s2)cc1 | - | - | - | - | 0 | -
CCC(C)c1nc2c(c(N3CCC3=O)c1-c1ccccc1)CCCC2 (stereo not drawn) | 18µM | ? | 0 | 0 | - | 0
CCCCCCC1CCC(C(=O)Nn2c(C)nc3ccccc3c2=O)CC1 (stereo not drawn) | ? | 18µM | 0 | 0 | 0 | 0
CCOC(=O)c1[nH]cnc1N=Nc1c(O)ccc2ccccc12 | 5.2µM | 5.8µM | 0 | 0 | 0 | 0
O=C(Cn1cnc([N+](=O)[O-])n1)N/N=C/c1cccc(Cl)c1 | 0 | 0 | 0 | 0 | 0 | 0
Cc1ccc(NC(=O)Cn2c(C)cc(C)c(C#N)c2=O)cc1F | 0 | 0 | 0 | - | 0 | 0
CC1=NN(C(=O)c2csc(C)c2)C(O)(C(F)(F)F)C1 (stereo not drawn) | 0.13µM | 0.13µM | 0 | 0 | 0 | 0
COc1ccc(Cc2c(-c3ccc(OC)c(OC)c3)nc3c(C)cc(Br)cn23)c(C)c1 | 1.2µM | 1.5µM | 0 | 0 | - | 0
CC1CCc2nc(NC(=O)Nc3ccc4c(c3)OCO4)sc2C1 (stereo not drawn) | ? | ? | 0 | -75 | 0 | 0
Cc1ccc2nc(-c3ccsc3)c(Nc3ccc(C(C)C)cc3)n2c1 | 0 | 0 | 0 | - | 0 | 0
CC(C)[C@H](CN1CCC[C@H]1CN1C(N)=NC[C@@H]1Cc1ccccc1)N1C[C@@H](Cc2ccccc2)N(CCc2ccc(Cl)c(Cl)c2)C1=N | 9.2µM | ? | 0 | ? | 0 | 0
Cc1ccc(CN2CCSc3ccc(C(=O)Nc4cc(C)cc(C)c4)cc32)cc1 | ? | ? | 0 | - | 0 | 0

Screening data deposited in PubChem by National Center for Advancing Translational Sciences (NCATS).
